In PMC5700166 one finds binding signal data, which are given here for 39 sequences.

In the assay the target is GST-Hu-p50 (Homo sapiens, UniProt P19838 7-356). As to the kind of experiment: protein-binding microarray (PBM); PBM: ~300 nM protein, 6 mM HEPES pH 7.8, 80 mM KCl, 0.5 mM EDTA, 0.5 mM EGTA, 6% glycerol, 35 ng/ul poly-dIdC, 1% milk, 1 h, room temperature; Ap Aiptasia and Nv Nematostella (sea anemones) / Co Capsaspora / Aq Amphimedon (sponge) / Dm Drosophila / Hu human; RHD is the Rel homology domain; high values mean tight binding. Particulars: dsDNA, one strand shown.
Chain of GST-Hu-p50 (P19838 7-356): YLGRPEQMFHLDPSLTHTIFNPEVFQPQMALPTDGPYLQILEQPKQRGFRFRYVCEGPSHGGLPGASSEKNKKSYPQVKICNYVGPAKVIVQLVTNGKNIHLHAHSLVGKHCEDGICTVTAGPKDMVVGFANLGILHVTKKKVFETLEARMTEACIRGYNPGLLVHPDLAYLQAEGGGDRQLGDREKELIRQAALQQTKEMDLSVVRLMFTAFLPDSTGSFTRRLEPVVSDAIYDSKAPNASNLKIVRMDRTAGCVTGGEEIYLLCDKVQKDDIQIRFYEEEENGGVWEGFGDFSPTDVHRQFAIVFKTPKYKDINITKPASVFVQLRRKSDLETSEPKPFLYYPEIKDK
“CCGATTAACATCAACTGGGAAAATGATGTTAATCGGGTCTTGATTCGCTTGACGCTGCTG” had a binding signal of 2 z-score. For “CCGATTAACATCAGGAGTTTACCTGATGTTAATCGGGTCTTGATTCGCTTGACGCTGCTG” the value was 1.4 z-score.

For “CCGATTAACATCAAATCTTTCCCTGATGTTAATCGGGTCTTGATTCGCTTGACGCTGCTG”, the binding signal came out at 3.68 z-score. For the sequence “CCGATTAACATCAAATCGGGAAATGATGTTAATCGGGTCTTGATTCGCTTGACGCTGCTG”, the binding signal came to 1.88 z-score. For “CCGATTAACATCAAATAGCCCCCTGATGTTAATCGGGTCTTGATTCGCTTGACGCTGCTG” the value was 4.73 z-score; for “CCGATTAACATCAAATTCCCACTTGATGTTAATCGGGTCTTGATTCGCTTGACGCTGCTG”, 3.73 z-score. The figure for “CCGATTAACATCAGAATTCCCGCTGATGTTAATCGGGTCTTGATTCGCTTGACGCTGCTG” is 3.53 z-score; for “CCGATTAACATCAAAAAATACCATGATGTTAATCGGGTCTTGATTCGCTTGACGCTGCTG” it is 2.43 z-score; for “CCGATTAACATCAGGGGGTCTACTGATGTTAATCGGGTCTTGATTCGCTTGACGCTGCTG” it is 3.36 z-score.

Turning to “CCGATTAACATCAGGGGGGACAATGATGTTAATCGGGTCTTGATTCGCTTGACGCTGCTG”, the binding signal was 3.69 z-score. For “CCGATTAACATCAGGGGAGGAAATGATGTTAATCGGGTCTTGATTCGCTTGACGCTGCTG” the value was 3.1 z-score; for “CCGATTAACATCAAATTTCCCGCTGATGTTAATCGGGTCTTGATTCGCTTGACGCTGCTG”, 3.98 z-score.

For the sequence “CCGATTAACATCAGGACAGTCCCTGATGTTAATCGGGTCTTGATTCGCTTGACGCTGCTG”, the binding signal was 4.04 z-score. For “CCGATTAACATCACCCCAGCCCCTGATGTTAATCGGGTCTTGATTCGCTTGACGCTGCTG” the value was 2.68 z-score; for “CCGATTAACATCACGGAACTCCCTGATGTTAATCGGGTCTTGATTCGCTTGACGCTGCTG”, 3.05 z-score; for “CCGATTAACATCAGGGAGCTACCTGATGTTAATCGGGTCTTGATTCGCTTGACGCTGCTG”, 1.35 z-score.

Turning to “CCGATTAACATCAGGGAAAACCATGATGTTAATCGGGTCTTGATTCGCTTGACGCTGCTG”, the binding signal stood at 4.01 z-score. For “CCGATTAACATCAAATAGGGAATTGATGTTAATCGGGTCTTGATTCGCTTGACGCTGCTG” the value was 3.55 z-score; for “CCGATTAACATCAGAATTCCCACTGATGTTAATCGGGTCTTGATTCGCTTGACGCTGCTG”, 3.3 z-score. For “CCGATTAACATCACATATTTCCCTGATGTTAATCGGGTCTTGATTCGCTTGACGCTGCTG” the value was 3.71 z-score; for “CCGATTAACATCAGGGAATGCACTGATGTTAATCGGGTCTTGATTCGCTTGACGCTGCTG”, 2.28 z-score; for “CCGATTAACATCACGAGATTCCCTGATGTTAATCGGGTCTTGATTCGCTTGACGCTGCTG”, 2.64 z-score. The figure for “CCGATTAACATCACCCGTTTCCCTGATGTTAATCGGGTCTTGATTCGCTTGACGCTGCTG” is 2.75 z-score. The sequence “CCGATTAACATCAAGGGATCCCCTGATGTTAATCGGGTCTTGATTCGCTTGACGCTGCTG” returned a binding signal of 5.23 z-score. The figure for “CCGATTAACATCACGCAACCCCCTGATGTTAATCGGGTCTTGATTCGCTTGACGCTGCTG” is 5.03 z-score. For “CCGATTAACATCATTTCCCAAAATGATGTTAATCGGGTCTTGATTCGCTTGACGCTGCTG” the value was 1.56 z-score. The figure for “CCGATTAACATCAGGGAACTACCTGATGTTAATCGGGTCTTGATTCGCTTGACGCTGCTG” is 3.92 z-score. In turn, “CCGATTAACATCAGGAAAATACCTGATGTTAATCGGGTCTTGATTCGCTTGACGCTGCTG” gave a binding signal of 3.12 z-score. The figure for “CCGATTAACATCAGGAATCCCTATGATGTTAATCGGGTCTTGATTCGCTTGACGCTGCTG” is 1.89 z-score; for “CCGATTAACATCATAGTCCCATGTGATGTTAATCGGGTCTTGATTCGCTTGACGCTGCTG” it is 1.34 z-score; for “CCGATTAACATCAACCCTCCCCCTGATGTTAATCGGGTCTTGATTCGCTTGACGCTGCTG” it is 3.3 z-score.

“CCGATTAACATCATCTGGGAAAATGATGTTAATCGGGTCTTGATTCGCTTGACGCTGCTG”: the binding signal was 1.96 z-score. “CCGATTAACATCAGGGAATGTACTGATGTTAATCGGGTCTTGATTCGCTTGACGCTGCTG” returned a binding signal of 2.72 z-score. Turning to “CCGATTAACATCAGGTAATCCCATGATGTTAATCGGGTCTTGATTCGCTTGACGCTGCTG”, the binding signal worked out at 1.44 z-score. As for “CCGATTAACATCAGGCCACCCCCTGATGTTAATCGGGTCTTGATTCGCTTGACGCTGCTG”, the binding signal turned out to be 3.82 z-score. In turn, “CCGATTAACATCACTGTTTTCCCTGATGTTAATCGGGTCTTGATTCGCTTGACGCTGCTG” displayed a binding signal of 3.14 z-score. For “CCGATTAACATCAGGGGAAGGTATGATGTTAATCGGGTCTTGATTCGCTTGACGCTGCTG” the value was 3.52 z-score; for “CCGATTAACATCACGTAAACCCCTGATGTTAATCGGGTCTTGATTCGCTTGACGCTGCTG”, 3.75 z-score; for “CCGATTAACATCAAGGACTTCCCTGATGTTAATCGGGTCTTGATTCGCTTGACGCTGCTG”, 2.42 z-score.
